Compound activity as filed in PubChem BioAssay.
This is a sample that favours compounds with a hit; in the whole collection about 17% have one here.
HepG2 tox: qHTS for Inhibitors of TGF-b: Cytotox Counterscreen; HepG2 CAGA-GFP viability, ATP luminescence, 18 h; Potency, µM (titrated, usually from 46.1 µM), for the others: top-dose activity change, negative = cytotoxicity, most hits filed as cytotoxic; 410,000 compounds, 0.76% hits; AID 588856, 2011
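HepG2 CAGA-GFP cells (1000/well, DMEM with 1% FBS) received compound, then TGF-beta at 500 pg/mL final, and were incubated 18 hours at 37 degrees C. Viability was read by CellTiter-Glo luminescence. Media-only wells were set as complete cell-killing and DMSO as no toxicity.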
HT1080 IDH1KD tx: qHTS for induction of synthetic lethality in tumor cells producing 2HG: qHTS for the HT-1080-IDH1KD cell line; HT-1080 IDH1 knockdown viability, ATP luminescence, 48 h; Potency, µM (highest dose often 46.1 µM), without a hit: at the highest dose activity, negative = toxicity, most hits filed as cytotoxic; 360,000 compounds, 2% hits; AID 686971, 2013;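 further: 0% = DMSO wells and -100% = cell-free medium wells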
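HT-1080-IDH1KD cells (IDH1 knocked down), 750/well in RPMI with 5% FBS, treated with compound 48 h at 37 degrees C. Viability by CellTiter-Glo luminescence, normalised to DMSO and no-cell wells; concentration-response curves classed.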
TGFb inhibitor: qHTS for Inhibitors of TGF-b | HepG2 CAGA-GFP TGF-b/SMAD3 reporter, GFP fluorescence, 18 h; TGF-beta stimulated, 500 pg/mL final | Potency, µM (highest dose often 46.1 µM), for the others: top-dose activity, negative = inhibition, hits mostly inhibitors | 410,000 compounds, 1.2% hits; further: on the % scale 0 is the no-effect control and ±100 the full control effect; nearly all actives have a fitted effect of over 65% in size
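Cell-based qHTS in HEPG2 carrying a CAGA-GFP Smad reporter; compounds added before 500 pg/mL final TGF-beta, 18 h incubation at 37 degrees C, GFP fluorescence quantified per cell by imaging cytometry.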
HT1080-NT tox: qHTS for induction of synthetic lethality in tumor cells producing 2HG: qHTS for the HT-1080-NT fibrosarcoma cell line | HT-1080-NT fibrosarcoma viability, CellTiter-Glo ATP luminescence, 48 h | Potency, µM (series often up to 46.1 µM), for the others: at the top dose activity, negative = less viability, hits mostly cytotoxic | 360,000 compounds, 1.6% hits | AID 686970, 2013;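 further: NT is the 2HG producing partner of a matched IDH1 knockdown line; 0% = DMSO-treated cells and -100% = media-only wells without cells; nearly all actives have a fitted effect of over 55% in size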
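HT-1080-NT; 750 cells/well; 5% FBS RPMI; 48 h compound, 37 degrees C; CellTiter-Glo luminescence; curve fitting and curve-class assignment.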
TDP1 cell CPT: qHTS for Inhibitors of human tyrosyl-DNA phosphodiesterase 1 (TDP1): qHTS in cells in presence of CPT. Potency, µM (titrated, usually from 46.2 µM), without a hit: top-dose activity change, negative = growth inhibition, actives largely listed as inhibitors. 420,000 compounds, 12% hits. chicken DT40 Tdp1-/-;hTDP1 cells + 20 nM CPT, ATP luminescence, 48 h; further: on the % scale 0 is the no-effect control and ±100 the full control effect; nearly all actives have a fitted effect of over 55% in size
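Chicken DT40 Tdp1-/- cells complemented with human TDP1, 400 cells/well, exposed to compounds plus 20 nM camptothecin for at least 48 h at 37 C; viability read as ATP content by CellTiter-Glo luminescence.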
DT40 TDP1 no CPT: qHTS for Inhibitors of human tyrosyl-DNA phosphodiesterase 1 (TDP1): qHTS in cells in absence of CPT; DT40 Tdp1-/- hTDP1 cells, no CPT, ATP luminescence, 48 h; Potency, µM (doses to about 46.2 µM), inactives show top-dose activity change, negative = growth inhibition, usual class: inhibitors; 420,000 compounds, 15% hits; further: on the % scale 0 is the no-effect control and ±100 the full control effect; nearly all actives have a fitted effect of over 55% in size
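DT40 Tdp1-/-;hTDP1 cells, no CPT (DMSO vehicle only), 400 cells/well; compounds pin-transferred; ≥48 hr, 37 °C; CellTiter-Glo 30 min RT dark, luminescence read.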
* = called active by the depositor; ? = inconclusive; . = no result given; [ ] = another dose, or the depositor's remark. The call rests on the fitted dose curve; in most records, active means well fitted curve in the direction sought with a large enough effect; inconclusive means small, poorly fitted or top-dose-only effect, or another doubt; inactive means no such curve, though single readings can be large; an effect the other way counts as inactive or inconclusive. Potency means the concentration at half of the fitted maximal effect.

SMILES	HepG2 tox	HT1080 IDH1KD tx	TGFb inhibitor	HT1080-NT tox	TDP1 cell CPT	DT40 TDP1 no CPT
O=C(NC(c1cccnc1)c1ccc2c(c1)OCO2)C1CCN(CCOc2ccc(Cl)cc2Cl)CC1 (stereo not drawn)	-47%	18µM*	?	?	-45%	?
N=c1c2c3c(sc2ncn1N)CCC3	-26%	-20%	0%	-13%	2%	-18%
COc1ccccc1N(CC(=O)N1CCCCCC1)S(=O)(=O)c1ccc(C)cc1	-4%	-4%	8%	-12%	?	?
O=C(Nc1ccccc1N1CCOCC1)c1cc(Br)c(Br)s1	4%	22%	3%	8%	0%	-5%
O=S(=O)(c1ccc(F)cc1)N1CCN(CC(O)COc2ccccc2F)CC1 (stereo not drawn)	-36%	2%	-14%	2%	-1%	-22%
O=C(Cn1nnc(-c2ccccc2)n1)N/N=C/c1cccc([N+](=O)[O-])c1	-31%	7%	0%	-10%	-10%	-9%
CCOc1ccc(NC(=O)NCCn2nnc3cc(S(=O)(=O)N(C)C)ccc32)cc1	8%	.	-25%	.	9%	-10%
Oc1ccc(/C=N/Nc2nccnc2Cl)c(O)c1	-19%	?	2%	-18%	3.3µM*	3.3µM*
COc1ccccc1Sc1nc(-c2ccccc2)ncc1OC	-14%	-14%	-8%	1%	?	21µM*
C=CCOc1ccc(CN(C)CC(O)COc2cccc3ccccc23)cc1 (stereo not drawn)	13µM*	?	18µM*	?	?	?
C=CCN1C(=O)C(O)(CC(=O)c2ccc(-n3cccc3)cc2)c2ccccc21 (stereo not drawn)	1%	-14%	7%	-6%	?	?
O=C(Cc1ccc(F)cc1)OCC(=O)c1cc2ccccc2o1	-2%	0%	-38%	-1%	-10%	-15%
COC(=O)C1=C(C(=O)OC)[C@@H]2N(C)c3ccc(OC)cc3[C@@]23C[C@@H](C(=O)OC)N(C(=O)c2ccc(Br)cc2)C3=N1	-29%	?	?	23µM*	?	26µM*
CCc1ccc(NC(=O)CSc2ccnc(=O)[nH]2)cc1	4%	.	0%	.	5%	-19%
CC(C)N1CCC1(C)C(=O)Nc1ccc(-n2cccc2)cc1 (stereo not drawn)	-5%	4%	1%	4%	15µM*	?
O=C(Cn1nnc(-c2ccccc2)n1)N/N=C/c1cccc([N+](=O)[O-])c1O	-10%	?	-4%	-3%	?	21µM*
O=C(Cc1ncc(C(F)(F)F)cc1Cl)Nc1ccc(F)cc1	-2%	11%	12%	10%	-3%	-22%
COC(=O)N/N=C/c1cn(CCOc2ccccc2OC)c2ccccc12	-21%	10%	0%	6%	-17%	-14%
O=c1c2c3c(sc2nc2n1CCCCC2)CCC3	2%	-1%	16%	-1%	5%	-28%
CCOC(=O)C1(CCOc2ccccc2)CCN(Cc2ccc(O)cc2)CC1	-49%	-13%	5%	-16%	?	?
CCOc1ccc(C(C(=O)NC2CCCCC2)N(C(=O)Cc2cccs2)c2ccc(-n3cnnn3)c(OC)c2)cc1 (stereo not drawn)	6%	?	15%	?	?	23µM*
COc1ccc(NC(=O)CN2C(=O)c3ccccc3S2(=O)=O)cc1OC	-12%	-1%	-14%	19%	1%	1%
Cc1ccc(C(C)C)c(OCC(=O)NNC(=O)Cn2[nH]c(=O)c3ccccc3c2=O)c1	-1%	9%	-3%	2%	-25%	-17%
CC(=O)c1ccc(NC(=O)c2ccc3nc(-c4ccco4)c(-c4ccco4)nc3c2)cc1	-51%	-16%	-24%	-19%	?	?
CCCCc1ccc(S(=O)(=O)N2CCN(C(=O)c3ccco3)CC2)cc1	0%	-4%	0%	0%	?	8.2µM*
SMILES	HepG2 tox	HT1080 IDH1KD tx	TGFb inhibitor	HT1080-NT tox	TDP1 cell CPT	DT40 TDP1 no CPT
O=C(C[C@H]1C[C@H](C(=O)N2CCCCC2)[C@@]2(CCc3ccccc3)c3[nH]c4ccc(Cl)cc4c3CCN2C1=O)NCCN1CCOCC1	-3%	1%	18%	3%	-9%	-3%
Cc1cccc(C)c1NC(=O)c1cc(S(=O)(=O)N2CCC3(CC2)OCCO3)ccc1F	-1%	3%	1%	0%	-16%	-20%
COc1ccc(C2=NOC(C(=O)N3CCN(c4ccccc4OC)CC3)C2)cc1 (stereo not drawn)	-1%	0%	6%	14%	16µM*	23µM*
CCNc1nc(NCC)nc(N2CC(=O)N(CC(=O)OCC)C2=N)n1	4%	-5%	-24%	-2%	?	-10%
O=C(CCc1ccncc1)NC1CCCc2c1cnn2-c1ccc(F)cc1F (stereo not drawn)	-13%	-20%	?	?	?	?
CCN1C(=O)[C@H]2[C@@H](c3ccc(C)cc3)N[C@]3(CCCN(Cc4ccc(Cl)cc4)C3=O)[C@H]2C1=O	-12%	-1%	2%	4%	?	21µM*
CC1(C)NC(=O)N(c2ccc([N+](=O)[O-])c(C(F)(F)F)c2)C1=O	8%	0%	0%	9%	19µM*	4.6µM*
NC(N)=N/N=C/c1ccc2cccc(OCc3ccccc3)c2n1	-84%	?	?	23µM*	9.2µM*	7.3µM*
O=C(c1ccc(Cl)c([N+](=O)[O-])c1)N1CCN(C(=O)c2ccco2)CC1	-1%	0%	-14%	-2%	-10%	-29%
CCOc1ccc(Oc2ccc(NC(=O)CSc3nncn3C)cc2)cc1	-12%	-18%	1%	-10%	-11%	-9%
COc1ccc2[nH]cc(CCNc3cc(-c4ccccc4OC)ncn3)c2c1	.	.	.	.	16µM*	?
CCN(C(C)=O)c1cnc(C=NNC(N)=S)c2ccccc12	-19%	?	-11%	-22%	3.7µM*	4.6µM*
O=C1C=CC(=O)N1c1ccc2ccccc2c1	-14%	6%	-14%	4%	4.1µM*	5.2µM*
